From PubChem BioAssay (Tox21)
Inconclusive results are not listed. A number with no mark means an inactive call. The call rests on the fitted dose curve.

test: qHTS assay for small molecule disruptors of the mitochondrial membrane potential - cell viability (AID 720634); conditions: HepG2 viability, ATP luminescence (CellTiter-Glo), 1 h; series mostly up to 83.2 µM; activity change, negative = cytotoxicity: at the top concentration;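 further: human HepG2 liver cancer cells; nearly all actives have a fitted effect of over 20% in size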
Source text: U.S. Tox21 Program National Center for Advancing Translational Sciences [NCATS] NIH Chemical Genomics Center [NCGC] U.S. Environmental Protection Agency [EPA] National Institutes of Environmental Health Sciences [NIEHS] National Toxicology Program [NTP] U.S. Food and Drug Administration [FDA] Tox21 Assay Overview: Mitochondrial membrane potential (MMP), one of the parameters for mitochondrial function, is generated by mitochondrial electron transport chain that creates an electrochemical gradient by a series of redox reactions. This gradient drives the synthesis of ATP, a crucial molecule for various cellular processes. Measuring MMP in living cells is commonly used to assess the effect of chemicals on mitochondrial function; decreases in MMP can be detected using lipophilic cationic fluorescent dyes. […] The dye accumulates in the mitochondria of healthy cells as aggregates, with red fluorescence. The mitochondrial potential decreases and the dye could not accumulate in the mitochondria and remains in the cytoplasm in monomers, with green fluorescence. In addition to the mitochondrial potential assay, these cells were also used to test the cytotoxicity by determining the cell viability in the culture based on the quantitation of ATP present. The cytotoxicity was measured in the same assay well of MMP assay.
Tox21 Assay Protocol Summary: 2,000 HepG2 cells in 5 uL/well were dispensed into black, clear-bottom 1536-well plates using a Multidrop Combi (Thermo Scientific) dispenser. The assay plates were incubated for an overnight at 37 C to allow cells to attach to the wells, followed by the transfer of 23 nL compound or DMSO vehicle by a pin tool (Kalypsys). The plates were incubated for 1 hr at 37 C and 5% CO2, followed by the addition of 5 uL of 2X m-MPI dye into each well using Flying Reagent Dispenser (Aurora Discovery) and then CellTiter-Glo reagent was added at 4 uL/well and incubated 30 min at room temperature. Then luminescence intensity was quantified on a ViewLux CCD-based plate reader.
On the % scale 0 is the no-effect control and ±100 the full control effect.

Compared with `CCCOc1ccc(S(=O)(=O)N2CCN(CC)CC2)cc1-c1nc2c(CC)n(Cc3ccccn3)nc2c(=O)[nH]1`, `NC(=O)Cn1c(=O)cc(CCN2CCN(c3nccc4sccc34)CC2)c2ccc(F)cc21` is higher in “activity change, negative = cytotoxicity” value: -9.85% for the first, -6.46% for the second.

First: C/C=C/C=C/CCCCCCCO
Second: O=C(CCCCCCCCC#CI)Oc1ccccc1
The “activity change, negative = cytotoxicity” value of the first is lower: -17.8% for the first, 3.08% for the second.

First: CN1CCCN=C1/C=C/c1cccs1
Second: O=C(CCC1CCN(Cc2ccccc2)CC1)c1ccc2c(c1)NCCCC2
The “activity change, negative = cytotoxicity” value of the first is higher: -4.97% for the first, -8.75% for the second.

Going from `CC(C)(CCl)c1ccccc1` to `CCC(C(=O)OCCOCCN(CC)CC)c1ccccc1` (stereo not given), the “activity change, negative = cytotoxicity” value falls from 4.76% to -4.07%.

Going from `CNC(=S)NC` to `C=CC(=O)NCOCC(C)C`, the “activity change, negative = cytotoxicity” value rises from 7.26% to 17.9%.

Compared with `Nc1ccc(S(=O)(=O)O)c(N)c1`, `COc1ccccc1N=Nc1c(S(=O)(=O)O)cc2cc(S(=O)(=O)O)cc(NC(C)=O)c2c1O` is lower in “activity change, negative = cytotoxicity” value: 6.88% for the first, -9.79% for the second.

First: O=C(CS)OCCOC(=O)CS
Second: C=C(C)C(=O)OCCOC(=O)CC(C)=O
The “activity change, negative = cytotoxicity” value of the first is higher: 12.7% for the first, 9.92% for the second.

Compared with `CN(C)CCOC1=Cc2ccccc2Sc2ccc(Cl)cc21`, `Cc1ccc(S)cc1` is higher in “activity change, negative = cytotoxicity” value: 1.5% for the first, 12.3% for the second.

Going from `COC(=O)[C@@H]1CC2=CC(=O)CC[C@]2(C)[C@@]23O[C@@H]2C[C@@]2(C)[C@@H](CC[C@@]24CCC(=O)O4)[C@H]13` to `CN1CCN(c2c(F)cc3c(=O)c(C(=O)O)cn4c3c2OCN4C)CC1`, the “activity change, negative = cytotoxicity” value rises from 9.69% to 14.1%.

Compared with `CC1=NN(c2ccc(C(=O)O)cc2)C(=O)C1`, `O=C(O)c1snc(Cl)c1Cl` is lower in “activity change, negative = cytotoxicity” value: 10.1% for the first, -8.38% for the second.

Compared with `c1cnc2c(n1)CCCC2`, `O=C1NCCN1` is higher in “activity change, negative = cytotoxicity” value: -0.799% for the first, 8.78% for the second.

Going from `CC(Cl)C(Cl)Cl` (stereo not given) to `Cc1cc(O)c(C(C)C)cc1Cl`, the “activity change, negative = cytotoxicity” value falls from 4.69% to 3.99%.

Going from `CCCCCCCCCCCC(=O)[O][Sn]([CH2]CCC)([CH2]CCC)[O]C(=O)CCCCCCCCCCC` to `COCCOC`, the “activity change, negative = cytotoxicity” value rises from -14.6% to -4.07%.

In the case of `CC(=N\O)/C(C)=N/O`, the “activity change, negative = cytotoxicity” value was 2.35%.

Going from `O=C(CCCN1CCC(O)(c2ccc(Br)cc2)CC1)c1ccc(F)cc1` to `C[N+]1(C)CCC(=C(c2ccccc2)c2ccccc2)CC1`, the “activity change, negative = cytotoxicity” value falls from 11.8% [at 39.1 µM] to 10.2% [at 39.1 µM].

Going from `CC(=O)OCC(=O)[C@@]12OC(C)(C)O[C@@H]1C[C@H]1[C@@H]3C[C@H](F)C4=CC(=O)C=C[C@]4(C)[C@@]3(F)[C@@H](O)C[C@@]12C` to `CCCCCCCCCCCCCCCCBr`, the “activity change, negative = cytotoxicity” value falls from 8.01% [at 39.1 µM] to 3.59% [at 39.1 µM].

First: CC(=O)Nc1ccc(N)cc1
Second: CNC(=O)N(c1ccccc1)c1ccccc1
The “activity change, negative = cytotoxicity” value of the first is higher: 4.21% [at 95.3 µM] for the first, -4.18% [at 95.3 µM] for the second.

Going from `O=Cc1c(Cl)cccc1Cl` to `C[C@@H]1C[C@H]2[C@@H]3CCC4=CC(=O)C=C[C@]4(C)[C@@]3(F)[C@@H](O)C[C@]2(C)[C@@]1(O)C(=O)CO`, the “activity change, negative = cytotoxicity” value rises from 4.37% [at 95.3 µM] to 6.99% [at 95.3 µM].

First: CCCCCCCCCCCC[N+](C)(C)CCCS(=O)(=O)[O-]
Second: C=CCOC(=O)/C=C\C(=O)OCC=C
The “activity change, negative = cytotoxicity” value of the first is higher: 4.71% [at 95.3 µM] for the first, -8.72% [at 95.3 µM] for the second.

In the case of `CC#N`, the “activity change, negative = cytotoxicity” value was 7.56% [at 95.3 µM].

Going from `[O]=[Bi]` to `C=CCCCCCCCCCCCCCCCC`, the activity change, negative = cytotoxicity rises from 7.5% [at 8.08 µM] to 11.3% [at 8.08 µM].
